Experimental findings from the OligoGym collection are described below.
Note: reference of the scale not given here.

In the first assay the target is NEURL2. Description: pooled miR-30 sensor sort-seq; sequence = guide strand. Particulars: shRNA.
On to TCTTTGTGGAAGCAAACACGTC, for which the sensor-assay potency score (higher = more potent) was -1.58.
On the same count and under the same terms, with TTTCTCCTCGATCTCGACCAGG the figure was -0.592; with AAACACGTCCACCACCGCGTAG, -1.26; with ATCGGGCAGAGAAAACTCGGGA, -0.832.
TAGGCGGCACAGAGTCTGCAGG: the sensor-assay potency score (higher = more potent) is -1.34.
For TTTATTTCTGGTCTTGGCTGGC, the sensor-assay potency score (higher = more potent) was -0.107.
In the case of TTGTGGAAGCAAACACGTCCAC, the sensor-assay potency score (higher = more potent) was -0.451.
Still for that read-out and setting: with ATGATGTGCATGTCGGCCGTGC the figure was -0.877; with TTCTCCTCGATCTCGACCAGGA, -0.684; with TGTGGAAGCAAACACGTCCACC, -1.66.
Take TATGGTTCCACGAGGAGGGTTG: the sensor-assay potency score (higher = more potent) was -0.457.

In a further assay the target is NEUROD6. The assay is described as above. Particulars: shRNA.
Sequence TAATTCATCTTGCATTGTGAGA displayed a sensor-assay potency score (higher = more potent) of -0.914.
The sequence TAAGTTGTCCAGAGCGTCGTTG yielded a sensor-assay potency score (higher = more potent) of -0.475.
TTGTCTTAATTAGACAGGGGAG came in with a sensor-assay potency score (higher = more potent) of -1.08.
For TTTAATTCATCTTGCATTGTGA, the sensor-assay potency score (higher = more potent) is -0.0595.
Turning to TTTGTTGTCTTTTTTTTCCTAA, the sensor-assay potency score (higher = more potent) was -0.154.
Sequence TTAAGTTGTCCAGAGCGTCGTT showed a sensor-assay potency score (higher = more potent) of -0.144.
